Test results as given in PubChem BioAssay (NCATS).
Results filed as inconclusive are left out. A call without a number means that no potency is given here. Activity calls are given as the source filed them. Calls come from the whole dose curve; as a rule, active = well fitted inhibition curve with a large enough effect; inconclusive = small, poorly fitted or top-dose-only effect; inactive = flat fitted curve, though single readings scatter.

How the values were obtained:
Test in all cases: qHTS profiling for inhibitors of Plasmodium falciparum proliferation (AID 504749); note: nearly all actives have a fitted effect of over 60% in size
Conditions in all cases: P. falciparum in erythrocytes, SYBR Green DNA, 72 h; series mostly up to 28.7 µM
[1] = test system: CP291
Summary of the method: (§1)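 Fluorescence of SYBR Green-bound parasite DNA, read at 485/535 nm, served as the growth measure. Infected erythrocytes were cultured with compound 72 h; artemisinin (0.29 uM) and DMSO wells defined the normalization range.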

[2] = test system: CP305
Summary of the method: as §1

[3] = test system: CP315
Summary of the method: as §1

[4] = test system: CP325
Summary of the method: as §1

[5] = test system: CP329
Summary of the method: as §1

[6] = test system: CP335
Summary of the method: as §1

[7] = test system: DFO2036
Summary of the method: as §1

[8] = test system: DIV30
Summary of the method: as §1

[9] = test system: ECU
Summary of the method: as §1

[10] = test system: FAB9
Summary of the method: as §1

[11] = test system: GB4
Summary of the method: as §1

[12] = test system: HB3
Summary of the method: as §1

[13] = test system: ICS
Summary of the method: as §1

[14] = test system: JCK
Summary of the method: as §1

[15] = test system: N140
Summary of the method: as §1

[16] = test system: DIV14
Summary of the method: as §1

[17] = test system: DIV17
Summary of the method: as §1

[18] = test system: Dd2
Summary of the method: as §1

[19] = test system: P93_24
Summary of the method: as §1

[20] = test system: CP297
Summary of the method: as §1
Potency is the fitted concentration of half-maximal effect.

SMILES | Potency [1] | Potency [2] | Potency [3] | Potency [4] | Potency [5] | Potency [6] | Potency [7] | Potency [8] | Potency [9] | Potency [10] | Potency [11] | Potency [12] | Potency [13] | Potency [14] | Potency [15] | Potency [16] | Potency [17] | Potency [18] | Potency [19] | Potency [20]
NC1CCN(c2cccc(Cl)n2)CC1 | inactive | inactive | inactive | inactive | inactive | inactive | inactive | inactive | inactive | inactive | 7.57 µM (active) | inactive | inactive | inactive | inactive |  |  |  |  | 
CC1=C(/C=C/C(C)=C/C=C/C(C)=C/C(=O)O)C(C)(C)CCC1 | inactive | inactive | inactive | inactive | inactive | inactive | inactive | inactive | inactive | inactive | inactive | inactive | inactive | inactive | inactive | inactive | inactive | inactive | inactive | 
COCCOC(=O)C1=C(C)NC(C)=C(C(=O)OC/C=C/c2ccccc2)C1c1cccc([N+](=O)[O-])c1 (centres undefined) |  |  |  |  |  | 9.53 µM (active) |  |  | 10 µM (active) | inactive |  | 11.2 µM (active) | 11.2 µM (active) | inactive | 8.91 µM (active) | 13.5 µM (active) | 8.49 µM (active) | 12.6 µM (active) | 11.2 µM (active) | 
CN(C)CCN(Cc1ccccc1)c1ccccn1 |  |  | inactive |  | inactive |  | inactive |  | inactive | inactive |  | inactive |  | inactive |  |  |  |  |  | inactive
CNC(=O)Oc1ccc2c(c1)[C@]1(C)CCN(C)[C@@H]1N2C |  |  | inactive |  |  | 7.57 µM (active) | 2.24 µM (active) |  | 1.78 µM (active) | 2 µM (active) | 4.78 µM (active) | 2 µM (active) |  | 2.82 µM (active) | 1.78 µM (active) |  | 4.26 µM (active) |  | 1.58 µM (active) | 
CC(CN1c2ccccc2Sc2ccccc21)N(C)C (centres undefined) | inactive |  | inactive | inactive | inactive | inactive | inactive | inactive | inactive | inactive |  | inactive | inactive | inactive | 4.47 µM (active) | inactive | inactive |  |  | 
C#CCN(C)Cc1ccccc1 | inactive | inactive | inactive | inactive | inactive | inactive | inactive | inactive | inactive | inactive | inactive | inactive | inactive | inactive | inactive | inactive | inactive | inactive | inactive | 
CN1CCN(C2Cc3ccccc3Sc3ccc(Cl)cc32)CC1 (centres undefined) | inactive | inactive | inactive | inactive | inactive |  | inactive |  |  | inactive |  | inactive | 12.6 µM (active) | inactive | inactive |  |  |  |  | 
CCOc1nc2cccc(C(=O)O)c2n1Cc1ccc(-c2ccccc2-c2nn[nH]n2)cc1 |  | inactive | inactive | inactive | inactive | inactive | inactive |  |  | inactive | inactive | inactive |  | inactive |  |  |  | inactive | inactive | inactive
CCN(CC)CCNC(=O)c1c(C)[nH]c(/C=C2\C(=O)Nc3ccc(F)cc32)c1C |  |  | 10.7 µM (active) |  | 12 µM (active) | 12 µM (active) | 8.91 µM (active) | 13.5 µM (active) | 7.94 µM (active) |  | 7.57 µM (active) | 8.91 µM (active) | 3.98 µM (active) |  | 8.91 µM (active) | 4.78 µM (active) | 5.36 µM (active) | 11.2 µM (active) | 6.31 µM (active) | 
CCN(CC)CCNC(C(=O)OCCC(C)C)c1ccccc1 (centres undefined) |  |  | inactive |  |  |  |  |  |  | inactive | 7.57 µM (active) | inactive | 5.62 µM (active) | inactive |  | 4.26 µM (active) | 7.57 µM (active) | 7.08 µM (active) | 8.91 µM (active) | 
[Cl][In]([Cl])[Cl] |  |  | inactive |  | inactive |  |  | 15.1 µM (active) |  |  |  |  | 2.51 µM (active) |  |  |  |  | 11.2 µM (active) | 10 µM (active) | 
CN1CCCCC1CCN1c2ccccc2Sc2ccc(S(C)=O)cc21 (centres undefined) |  |  | inactive | inactive | inactive |  | inactive |  | inactive | inactive |  | inactive | 5.01 µM (active) | inactive |  | 7.57 µM (active) | 12 µM (active) |  |  | inactive
NCC(=O)CCC(=O)O | inactive | inactive | inactive | inactive | inactive |  | inactive | inactive | inactive | inactive | inactive | inactive | inactive | inactive | inactive | inactive | inactive | inactive | inactive | 
O=C(O)c1ccccc1O | inactive | inactive | inactive | inactive | inactive | inactive | inactive | inactive | inactive | inactive | inactive | inactive | inactive | inactive | inactive | inactive | inactive | inactive | inactive | 
c1ccc(CN(CC2=NCCN2)c2ccccc2)cc1 | inactive |  | inactive | inactive | inactive |  |  |  |  | inactive |  | inactive |  |  |  | 6.75 µM (active) | 7.57 µM (active) | 12.6 µM (active) |  | 
CC(C)(C)C(=O)C(Oc1ccc(Cl)cc1)n1ccnc1 (centres undefined) |  |  |  |  | inactive |  | 12.6 µM (active) | 12 µM (active) | 10 µM (active) | inactive | 13.5 µM (active) |  | 12.6 µM (active) | inactive | 8.91 µM (active) | 13.5 µM (active) | 13.5 µM (active) | 11.2 µM (active) | 5.01 µM (active) | 16.9 µM (active)
Cc1ccc2nc(N)[nH]c(=O)c2c1Sc1ccncc1 |  |  | inactive |  |  |  | 10 µM (active) | inactive |  |  | 10.7 µM (active) |  |  | 12.6 µM (active) | 3.98 µM (active) |  |  | 11.2 µM (active) | 14.1 µM (active) | inactive
O=C1c2c(O)cccc2Cc2cccc(O)c21 |  | inactive | inactive | inactive | inactive | inactive | inactive | inactive | inactive | inactive | inactive | inactive | inactive | inactive | inactive | inactive | inactive | inactive | inactive | inactive
CSc1ccc2c(c1)N(CCC1CCCCN1C)c1ccccc1S2 (centres undefined) |  |  |  |  |  |  |  |  | 11.2 µM (active) |  | 10.7 µM (active) | inactive | 10 µM (active) |  |  | 10.7 µM (active) | 10.7 µM (active) |  | 11.2 µM (active) | 
